Results from PubChem BioAssay (EPA / NIEHS).
Records with an inconclusive call do not appear. Activity calls are given as the source filed them. Rule for the calls, unless noted: active = hit-call score of the fitted dose curve at least 0.9, where 1 is the maximum; inactive = score below 0.9.

Experiments:
[1] = ATG_PBREM_CIS: Attagene CIS-FACTORIAL HepG2 Assay for human Phenobarbital-responsive Enhancer Module (PBREM) (AID 2282955); details: HepG2 PBREM cis-reporter, Attagene multiplexed transcription; actives raise or lower the signal
How it was run: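 Fluorescence of labelled reporter cDNA fragments, resolved by capillary electrophoresis, gives mRNA induction in transfected HepG2 cells treated for 24 h; DMSO serves as negative control and baseline.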

[2] = molecular target: Paired box protein Pax-6 (Homo sapiens) (UniProt P26367); experiment: ATG_Pax6_CIS: Attagene CIS-FACTORIAL HepG2 Assay for human Paired Box 6 (PAX6) (AID 2282956); details: HepG2 CIS-FACTORIAL PAX6 reporter transcription, RNA readout; actives raise or lower the signal
How it was run: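 Read-out is reporter transcript level, measured by RT-PCR with fluorescent primer extension and capillary electrophoresis after 24 h dosing of transfected HepG2 cells. Activity in either direction fitted relative to DMSO control.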

[3] = ATG_PXRE_CIS: Attagene CIS-FACTORIAL HepG2 Assay for human Pregnane X Receptor Element (PXRE) (AID 2282957); details: HepG2 Attagene CIS-FACTORIAL PXRE reporter, mRNA; actives raise or lower the signal
How it was run: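 Fluorescent capillary electrophoresis of amplified reporter cDNA gave the signal, collected 24 h after dosing HepG2 cells that held transfected cis-element reporter constructs.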

[4] = ATG_PPRE_CIS: Attagene CIS-FACTORIAL HepG2 Assay for human Peroxisome Proliferator-activated Response Element (PPRE) (AID 2282958); details: HepG2 PPRE cis-element reporter, Attagene transcription factor profiling; actives raise or lower the signal
How it was run: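 Cells are first transfected transiently with the multiplexed reporter library, then dosed for 24 h. Total RNA is reverse-transcribed, amplified, fluorescently end-labeled and HpaI-cut before capillary electrophoresis; activity is fitted bidirectionally against DMSO controls.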

[5] = ATG_RORE_CIS: Attagene CIS-FACTORIAL HepG2 Assay for human RAR-related Orphan Receptor Element (RORE) (AID 2282959); details: HepG2 Attagene cis-factorial RORE reporter, mRNA; actives raise or lower the signal
How it was run: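 Cells were HepG2 carrying transfected cis-regulated reporter constructs, dosed for 24 hours. Total RNA was reverse-transcribed and reporter cDNA amplified, fluorescently labeled and sized by capillary electrophoresis. Activity was fitted bidirectionally relative to DMSO.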

[6] = molecular target: Transcription factor Sp1 (Homo sapiens) (UniProt P08047); experiment: ATG_Sp1_CIS: Attagene CIS-FACTORIAL HepG2 Assay for human Specificity Protein 1 (Sp1) (AID 2282961); details: HepG2 Sp1 cis-reporter transcription, actives raise or lower the signal
How it was run: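 Endogenous Sp1 activity was gauged in human liver HepG2 cells bearing transfected reporter units under a cis-regulating promoter. After 24 h dosing, reporter mRNA was quantified by RT-PCR with capillary electrophoresis, and activity fitted bidirectionally versus DMSO.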

[7] = ATG_SREBP_CIS: Attagene CIS-FACTORIAL HepG2 Assay for human Sterol Regulatory Element Binding (SREBP) (AID 2282962); details: HepG2 Attagene cis-factorial SREBP reporter, mRNA; actives raise or lower the signal
How it was run: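 Endogenous SREBP activity read as cis-element-driven reporter transcript in transiently transfected HepG2, 24 h post-dosing; quantified via RT-PCR plus capillary electrophoresis of fluorescent fragments. Gain or loss of signal fitted relative to DMSO baseline.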

[8] = molecular target: Signal transducer and activator of transcription 3 (Homo sapiens) (UniProt P40763); experiment: ATG_STAT3_CIS: Attagene CIS-FACTORIAL HepG2 Assay for human Signal Transducer and Activator of Transcription 3 (STAT3) (AID 2282963); details: HepG2, Attagene cis-factorial STAT3 reporter transcription; actives raise or lower the signal
How it was run: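 Uses human liver HepG2 transiently carrying cis-regulated reporter transcription units. Following 24 h dosing, reporter mRNA induction was detected by RT-PCR and capillary electrophoresis, analysed bidirectionally versus DMSO.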

[9] = ATG_TA_CIS: Attagene CIS-FACTORIAL HepG2 Assay for human TA Basal Promoter (AID 2282964); details: HepG2 Attagene CIS-factorial TA basal promoter reporter; actives raise or lower the signal
How it was run: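 HepG2 cells transiently transfected with multiplexed cis-promoter reporter units, dosed 24 h. Reporter mRNA measured by RT-PCR, 6-FAM labelling, HpaI digestion and capillary electrophoresis; bidirectional fit versus DMSO baseline, serving as background control.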

[10] = ATG_TCF_b_cat_CIS: Attagene CIS-FACTORIAL HepG2 Assay for human T-Cell-Factor with beta-catenin (TCF/b-cat) (AID 2282965); details: HepG2 TCF/beta-catenin cis-reporter transcription, actives raise or lower the signal
How it was run: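 In this cis-format system, transfected HepG2 cells report endogenous transcription factor activity. Readout after 24 h exposure is reporter transcript abundance from RT-PCR and capillary electrophoresis, analysed for gain or loss of signal versus DMSO.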

[11] = ATG_TGFb_CIS: Attagene CIS-FACTORIAL HepG2 Assay for human Transforming Growth Factor (TGF) (AID 2282967); details: HepG2 Attagene CIS TGFb reporter, mRNA transcription; actives raise or lower the signal
How it was run: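 HepG2 cells transiently transfected with cis-promoter-driven multiplexed reporter units; 24 h compound exposure. Reporter mRNA measured by RT-PCR, 6-FAM labeling, HpaI digestion and capillary electrophoresis; bidirectional fit versus DMSO baseline.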

[12] = ATG_VDRE_CIS: Attagene CIS-FACTORIAL HepG2 Assay for human Vitamin D Receptor Element (VDRE) (AID 2282968); details: HepG2 VDRE cis-reporter transcription, actives raise or lower the signal
How it was run: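 Transfected HepG2 reporter cells, chemical treatment 24 h. RNA isolated, cDNA amplified with reporter-specific primers, products analysed by capillary electrophoresis. Endpoint fitted in both directions versus DMSO.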

[13] = molecular target: Nuclear receptor subfamily 1 group I member 3 (Homo sapiens) (UniProt Q14994); experiment: ATG_CAR_TRANS: Attagene TRANS-FACTORIAL HepG2 Assay for human Constitutive Androstane Receptor (CAR) (AID 2282969; active = hit-call score of the fitted dose curve at least 0.9, where 1 is the maximum;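 note: activators raise reporter mRNA above DMSO so AC50 marks induction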); details: HepG2 Attagene TRANS-FACTORIAL CAR reporter
How it was run: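 Steps: transient transfection of HepG2 with multiple GAL4-UAS reporter units; 24 h compound incubation; RNA isolation, RT-PCR, 6-FAM primer extension, HpaI digest; capillary electrophoresis. Gain-of-signal relative to DMSO negative control.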

[14] = molecular target: Estrogen receptor (Homo sapiens) (UniProt P03372); experiment: ATG_ERa_TRANS: Attagene TRANS-FACTORIAL HepG2 Assay for human Estrogen Receptor alpha (ERa) (AID 2282970; active = hit-call score of the fitted dose curve at least 0.9, where 1 is the maximum); details: HepG2 Attagene TRANS ERa GAL4 reporter, mRNA
How it was run: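 One of 30 multiplexed endpoints from a HepG2 TRANS system, this one reports ERa-Gal4-driven reporter mRNA. Transcripts were quantified 24 hours post-dosing by fluorescent RT-PCR and capillary electrophoresis, with activity scored as induction over DMSO.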

[15] = molecular target: X-box-binding protein 1 (Homo sapiens) (UniProt P17861); experiment: ATG_Xbp1_CIS: Attagene CIS-FACTORIAL HepG2 Assay for human X-box Binding Protein 1 (XBP1) (AID 2282972); details: HepG2 XBP1 cis-element reporter, Attagene multiplex; actives raise or lower the signal
How it was run: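 Reporter transcripts were quantified by RT-PCR with fluorescent primer extension and capillary electrophoresis after 24 h chemical exposure. Cells: transiently transfected HepG2 carrying cis-regulated reporter constructs; data fitted bidirectionally relative to DMSO.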

[16] = ATG_M_19_TRANS: Attagene TRANS-FACTORIAL HepG2 Assay for M19 Transcription Factor (Internal Marker) (AID 2282974; active = hit-call score of the fitted dose curve at least 0.9, where 1 is the maximum); details: HepG2 Attagene TRANS-FACTORIAL M19 internal marker reporter
How it was run: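 Cells: human HepG2, transiently transfected with multiplexed reporter transcription units. Exposure: 24 h. Detection: RT-PCR of reporter mRNA with capillary electrophoresis. Analysis: gain-of-signal vs DMSO.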

[17] = ATG_Sox_CIS: Attagene CIS-FACTORIAL HepG2 Assay for human SRY-box transcription factor (SOX) (AID 2282960); details: HepG2 Attagene cis-factorial SOX reporter, mRNA; actives raise or lower the signal
How it was run: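 Transient MRTU transfection of HepG2; 24 h compound incubation; TriZol RNA, oligo(dT) RT, PCR, 6-FAM primer extension, HpaI cut, CE. Bidirectional fit, DMSO = baseline.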

[18] = ATG_TAL_CIS: Attagene CIS-FACTORIAL HepG2 Assay for human TAL Basal Promoter (AID 2282966); details: HepG2 Attagene cis-factorial TAL promoter reporter; actives raise or lower the signal;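 note: background control endpoint measuring basal TAL promoter reporter mRNA not a specific factor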
How it was run: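 Transiently transfected HepG2 (cis-regulated reporter units), 24 h treatment, mRNA read by fluorescent CE after RT-PCR; bidirectional fit, DMSO baseline.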

[19] = molecular target: Androgen receptor (Homo sapiens) (UniProt P10275); experiment: ATG_AR_TRANS: Attagene TRANS-FACTORIAL HepG2 Assay for human Androgen Receptor (AR) (AID 2282973; active = hit-call score of the fitted dose curve at least 0.9, where 1 is the maximum); details: HepG2 Attagene TRANS-FACTORIAL AR reporter transcription
How it was run: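 HepG2 cells transiently transfected with multiplexed GAL4-UAS reporter units and chimeric NR-Gal4 fusion; 24 h compound exposure. Reporter mRNA measured by RT-PCR, 6-FAM labelling, HpaI digestion and capillary electrophoresis; gain-of-signal fitted relative to DMSO baseline.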

Measured: AC50

Chain of Signal transducer and activator of transcription 3 (Homo sapiens) (P40763 whole entry, looked up): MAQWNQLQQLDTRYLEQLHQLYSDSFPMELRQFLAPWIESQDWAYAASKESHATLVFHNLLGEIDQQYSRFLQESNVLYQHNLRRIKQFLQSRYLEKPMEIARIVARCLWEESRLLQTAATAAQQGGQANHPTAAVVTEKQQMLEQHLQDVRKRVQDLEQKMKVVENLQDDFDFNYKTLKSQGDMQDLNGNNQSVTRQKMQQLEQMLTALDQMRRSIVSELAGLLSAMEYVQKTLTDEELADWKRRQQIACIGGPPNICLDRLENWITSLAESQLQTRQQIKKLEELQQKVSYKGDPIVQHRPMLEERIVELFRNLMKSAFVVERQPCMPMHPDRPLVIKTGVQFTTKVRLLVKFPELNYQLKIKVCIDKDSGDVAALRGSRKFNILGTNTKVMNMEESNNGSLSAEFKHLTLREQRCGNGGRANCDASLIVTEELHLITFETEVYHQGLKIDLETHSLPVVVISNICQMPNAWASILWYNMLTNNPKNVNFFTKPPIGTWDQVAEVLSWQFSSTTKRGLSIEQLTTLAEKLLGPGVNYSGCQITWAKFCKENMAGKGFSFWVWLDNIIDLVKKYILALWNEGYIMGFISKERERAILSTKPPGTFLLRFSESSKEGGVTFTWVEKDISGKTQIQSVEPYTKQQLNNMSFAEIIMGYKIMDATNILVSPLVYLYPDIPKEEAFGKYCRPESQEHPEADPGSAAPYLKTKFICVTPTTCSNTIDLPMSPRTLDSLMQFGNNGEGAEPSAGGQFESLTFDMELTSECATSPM
Chain of Nuclear receptor subfamily 1 group I member 3 (Homo sapiens) (Q14994 whole entry, looked up, the tested form may be a part): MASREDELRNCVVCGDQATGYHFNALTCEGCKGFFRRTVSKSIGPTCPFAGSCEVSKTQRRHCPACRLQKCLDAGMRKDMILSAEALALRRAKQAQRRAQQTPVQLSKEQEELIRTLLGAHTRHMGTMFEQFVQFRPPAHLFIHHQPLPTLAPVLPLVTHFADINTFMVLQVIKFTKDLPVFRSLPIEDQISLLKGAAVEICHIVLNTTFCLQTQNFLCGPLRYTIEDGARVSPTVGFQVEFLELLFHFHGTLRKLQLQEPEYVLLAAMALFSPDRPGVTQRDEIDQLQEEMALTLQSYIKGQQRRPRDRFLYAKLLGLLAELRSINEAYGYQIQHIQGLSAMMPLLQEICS
Chain of Transcription factor Sp1 (Homo sapiens) (P08047 whole entry, looked up): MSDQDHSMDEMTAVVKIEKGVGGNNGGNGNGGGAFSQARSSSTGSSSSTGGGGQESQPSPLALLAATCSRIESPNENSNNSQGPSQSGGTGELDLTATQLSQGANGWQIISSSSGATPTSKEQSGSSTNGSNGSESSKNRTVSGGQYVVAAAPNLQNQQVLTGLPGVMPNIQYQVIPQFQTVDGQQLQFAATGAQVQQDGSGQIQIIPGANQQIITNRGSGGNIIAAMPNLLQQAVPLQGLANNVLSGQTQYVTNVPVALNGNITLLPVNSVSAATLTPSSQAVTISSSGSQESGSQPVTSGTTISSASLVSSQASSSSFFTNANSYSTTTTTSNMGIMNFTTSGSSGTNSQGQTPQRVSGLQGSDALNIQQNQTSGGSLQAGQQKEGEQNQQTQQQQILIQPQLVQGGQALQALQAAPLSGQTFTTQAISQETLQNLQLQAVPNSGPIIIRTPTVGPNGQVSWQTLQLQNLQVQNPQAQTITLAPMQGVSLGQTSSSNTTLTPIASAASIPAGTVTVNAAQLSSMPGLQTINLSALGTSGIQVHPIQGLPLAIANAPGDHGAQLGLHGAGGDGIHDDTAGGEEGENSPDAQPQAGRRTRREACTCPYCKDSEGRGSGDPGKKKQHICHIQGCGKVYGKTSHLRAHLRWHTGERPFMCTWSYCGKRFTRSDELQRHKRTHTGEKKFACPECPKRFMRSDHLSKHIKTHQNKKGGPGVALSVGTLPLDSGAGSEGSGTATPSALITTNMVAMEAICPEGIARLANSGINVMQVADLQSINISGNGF
Chain of Estrogen receptor (Homo sapiens) (P03372 whole entry, looked up, the tested form may be a part): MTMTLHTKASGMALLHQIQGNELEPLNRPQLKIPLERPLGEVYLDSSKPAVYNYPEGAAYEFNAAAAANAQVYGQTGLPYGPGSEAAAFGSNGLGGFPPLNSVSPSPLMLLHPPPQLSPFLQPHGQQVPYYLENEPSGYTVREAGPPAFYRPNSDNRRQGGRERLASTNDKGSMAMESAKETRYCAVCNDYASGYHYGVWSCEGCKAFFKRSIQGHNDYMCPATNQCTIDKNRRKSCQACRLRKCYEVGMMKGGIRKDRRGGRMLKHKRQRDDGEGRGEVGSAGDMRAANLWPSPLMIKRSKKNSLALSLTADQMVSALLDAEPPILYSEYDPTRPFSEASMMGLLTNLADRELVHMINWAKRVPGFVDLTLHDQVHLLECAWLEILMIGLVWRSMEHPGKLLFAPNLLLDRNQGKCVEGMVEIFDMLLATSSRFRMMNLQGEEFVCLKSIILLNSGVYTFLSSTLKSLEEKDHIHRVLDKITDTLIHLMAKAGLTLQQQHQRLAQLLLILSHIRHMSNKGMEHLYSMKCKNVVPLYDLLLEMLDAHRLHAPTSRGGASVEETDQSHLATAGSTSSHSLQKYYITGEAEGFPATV
Chain of Paired box protein Pax-6 (Homo sapiens) (P26367 whole entry, looked up): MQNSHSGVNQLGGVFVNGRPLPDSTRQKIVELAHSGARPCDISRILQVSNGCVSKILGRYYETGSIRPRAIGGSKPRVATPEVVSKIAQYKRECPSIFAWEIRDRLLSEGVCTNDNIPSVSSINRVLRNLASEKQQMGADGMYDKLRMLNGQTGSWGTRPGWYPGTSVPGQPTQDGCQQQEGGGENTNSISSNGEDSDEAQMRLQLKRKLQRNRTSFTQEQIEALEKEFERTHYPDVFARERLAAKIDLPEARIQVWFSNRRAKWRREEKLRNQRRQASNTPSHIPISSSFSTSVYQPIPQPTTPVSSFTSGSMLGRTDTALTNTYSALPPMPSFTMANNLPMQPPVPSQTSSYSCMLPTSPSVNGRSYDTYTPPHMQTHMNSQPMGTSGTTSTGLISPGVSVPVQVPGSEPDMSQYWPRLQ
Chain of X-box-binding protein 1 (Homo sapiens) (P17861 whole entry, looked up): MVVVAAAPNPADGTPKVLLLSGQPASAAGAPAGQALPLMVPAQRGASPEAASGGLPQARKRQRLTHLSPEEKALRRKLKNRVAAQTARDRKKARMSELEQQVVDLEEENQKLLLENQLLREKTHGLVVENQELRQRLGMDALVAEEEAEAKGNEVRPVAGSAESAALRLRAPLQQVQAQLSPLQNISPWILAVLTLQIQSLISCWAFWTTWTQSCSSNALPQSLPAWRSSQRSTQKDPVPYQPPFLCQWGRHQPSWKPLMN
Chain of Androgen receptor (Homo sapiens) (P10275 whole entry, looked up, the tested form may be a part): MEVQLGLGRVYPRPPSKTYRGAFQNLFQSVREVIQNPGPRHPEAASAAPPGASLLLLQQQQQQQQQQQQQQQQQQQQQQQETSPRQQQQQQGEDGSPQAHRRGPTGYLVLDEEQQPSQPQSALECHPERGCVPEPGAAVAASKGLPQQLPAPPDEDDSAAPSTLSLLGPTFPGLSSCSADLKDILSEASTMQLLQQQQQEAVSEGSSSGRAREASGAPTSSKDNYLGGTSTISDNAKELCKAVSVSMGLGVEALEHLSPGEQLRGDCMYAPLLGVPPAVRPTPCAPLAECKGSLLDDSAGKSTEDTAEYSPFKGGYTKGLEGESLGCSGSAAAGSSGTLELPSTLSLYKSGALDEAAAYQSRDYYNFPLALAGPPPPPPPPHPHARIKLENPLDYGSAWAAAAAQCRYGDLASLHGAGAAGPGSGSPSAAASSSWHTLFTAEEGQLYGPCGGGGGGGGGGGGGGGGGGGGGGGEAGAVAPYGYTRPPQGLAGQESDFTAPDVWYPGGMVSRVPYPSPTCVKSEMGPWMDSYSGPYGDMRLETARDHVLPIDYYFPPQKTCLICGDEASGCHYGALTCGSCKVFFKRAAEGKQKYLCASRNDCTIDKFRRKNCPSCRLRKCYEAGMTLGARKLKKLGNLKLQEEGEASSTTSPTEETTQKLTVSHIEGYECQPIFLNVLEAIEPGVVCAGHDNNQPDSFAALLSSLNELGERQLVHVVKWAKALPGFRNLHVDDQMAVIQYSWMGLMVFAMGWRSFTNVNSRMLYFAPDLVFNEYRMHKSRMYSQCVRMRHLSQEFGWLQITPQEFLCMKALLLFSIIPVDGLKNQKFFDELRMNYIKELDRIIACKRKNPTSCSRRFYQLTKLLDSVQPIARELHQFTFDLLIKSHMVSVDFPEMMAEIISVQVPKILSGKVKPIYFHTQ

CCCCN(CCCC)SN(C)C(=O)Oc1cccc2c1OC(C)(C)C2
active: [3] 8.93 µM | [14] 75.5 µM
not listed: [17] | [18] | [19]
inactive: all other assays above

O=P(OCC(Br)CBr)(OCC(Br)CBr)OCC(Br)CBr (configuration not stated)
active: [2] 19.6 µM | [3] 0.0674 µM | [7] 22.9 µM | [9] 11.8 µM | [15] 8.88 µM
not listed: [5] | [12] | [13] | [16]
inactive: all other assays above

CC(C)(C)OOC(C)(C)C
not listed: [12] | [13] | [14] | [17] | [19]
inactive: all other assays above

CC(C)(C)c1ccc(O)cc1
active: [2] 174 µM | [3] 26 µM | [17] 175 µM | [6] 175 µM | [7] 26.8 µM | [10] 148 µM | [15] 171 µM
inactive: [5] | [8] | [9] | [11]

ClC(Cl)=C(c1ccc(Cl)cc1)c1ccccc1Cl
active: [2] 100 µM | [3] 2.77 µM | [4] 55.3 µM | [6] 27.3 µM | [7] 98.5 µM | [18] 177 µM | [14] 2.02 µM | [15] 100 µM
not listed: [5]
inactive: all other assays above

CC1=C(C(=O)Nc2ccccc2)S(=O)(=O)CCO1
active: [2] 19.9 µM | [3] 5.02 µM | [12] 9.33 µM
not listed: [13] | [14] | [16] | [17] | [18] | [19]
inactive: all other assays above

ClC(Cl)(Cl)c1ccccc1
active: [3] 62.9 µM | [14] 45.2 µM
not listed: [4] | [16] | [18] | [19]
inactive: all other assays above
